# Laboratory results taken from PubChem BioAssay (NCI).
# The panel holds about 83,000 compounds, 20% with a hit somewhere; the sample as a whole holds those more often.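 Step 1: grow cells in 96-well plates. Step 2: add test compound at a single concentration. Step 3: incubate 48 h. Step 4: record percent growth.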 Unmarked numbers belong to inactive results. The source made the active and inactive calls. The calls were made as follows: active = growth percent below 10; inactive = the rest.
# What was measured:
# Experiment in all cases: NCI-60 one-dose screen, 48 h (100 = growth as untreated, 0 = no growth, -100 = all killed)
# Conditions in all cases: 10 µM unless noted
# NCI/ADR-RES ovarian = system: NCI/ADR-RES ovarian
# T-47D breast = system: T-47D breast
# BT-549 breast = system: BT-549 breast
# MDA-MB-435 melanoma = system: MDA-MB-435 melanoma
# SW-620 colon = system: SW-620 colon
# MCF7 breast = system: MCF7 breast
# HCT-116 colon = system: HCT-116 colon
# HCC-2998 colon = system: HCC-2998 colon
# KM12 colon = system: KM12 colon
Structure (SMILES),growth (NCI/ADR-RES ovarian),growth (T-47D breast),growth (BT-549 breast),growth (MDA-MB-435 melanoma),growth (SW-620 colon),growth (MCF7 breast),growth (HCT-116 colon),growth (HCC-2998 colon),growth (KM12 colon)
CC12CCC3C(C=CC4=C(N)C(=O)CCC43C)C1CCC2=O (configuration not stated),68.7%,73.7%,82.6%,113%,15.4%,-16% (active),6.15% (active),96%,39.5%
COc1ccc(/C=C/c2cc(OC)c(OC)c(OC)c2)cc1NC(=O)/C=C/c1ccc(F)cc1,-3.74% (active),32.1%,35.1%,-41.4% (active),30.5%,20.6%,23%,17.2%,25%
C#C[C@]1(OC(=O)CCCCCC)CC[C@H]2[C@@H]3CCC4=CC(=O)CC[C@@H]4[C@H]3CC[C@@]21C,40.3%,37.8%,34.1%,18.3%,28.1%,76%,12%,49.9%,29.2%
CC[S][Hg][Cl],106%,122%,111%,98.7%,106%,93.3%,106%,111%,107%
O=[N+]([O-])/C=C\c1ccc(Cl)c(Cl)c1,101%,38.3%,4.99% (active),-26.3% (active),-6.79% (active),-32.4% (active),-52.8% (active),64.1%,43.6%
Nc1ccc(OCCNS(=O)(=O)c2cccc(S(=O)(=O)F)c2)c(Cl)c1,101%,102%,95.9%,98.2%,106%,85.3%,95.2%,101%,101%
COC(=O)C1OC(Oc2ccc(N(CCCl)CCCl)cc2)C(OC(C)=O)C(OC(C)=O)C1OC(C)=O (configuration not stated),92.9%,77.4%,95.3%,93.2%,75.4%,57.8%,88.6%,96%,–
CC(=O)O[C@H](C[C@H](C(C)C)N(C)C(=O)[C@@H](NC(=O)[C@H]1CCCCN1C)C(C)C)c1nc(C(=O)N[C@@H](Cc2ccccc2)C[C@H](C)C(=O)O)c(C(C)C)s1,0.688% (active),44%,-23.3% (active),-42% (active),27.3%,15.1%,3.68% (active),-2.79% (active),4.51% (active)
C=C1[C@@H](C)[C@H]2[C@H](Cc3ccccc3)NC(=O)[C@]23[C@@H](O)/C=C/[C@@](C)(O)C(=O)[C@@H](C)C/C=C/[C@H]3[C@@H]1O,94.6%,48.3%,63.1%,80.5%,41.8%,63.8%,50.1%,62.4%,81.5%
C[C@]12CC[C@@H]3c4ccc(Oc5nc(N6CC6)nc(N6CC6)n5)cc4CC[C@H]3[C@@H]1CCC2=O,41.2%,33.7%,53.9%,48.5%,25.1%,20.6%,26.7%,37%,50%
Clc1ccc(COC(Cn2ccnc2)c2ccc(Cl)cc2Cl)cc1 (configuration not stated),23.3%,48.3%,55.9%,27.5%,34.3%,57.9%,33.6%,64.2%,29.1%
O=C(O)c1c(Cl)n(Cc2ccc(O)cc2)c2ccc(O)cc12,118%,118%,99.4%,87%,101%,101%,95%,119%,107%
CC(C)=CCc1c(O)c(C(=O)CC(C)C)c(O)c2c(-c3ccccc3)cc(=O)oc12,35.6%,33.4%,30.4%,57.1%,48.5%,28.3%,36.8%,42.4%,41%
CC1(C)N=C(N)N=C(N)N1c1cccc(CCCCc2ccc(Cl)c(S(=O)(=O)F)c2)c1,104%,86.6%,51.8%,35.8%,30.9%,28.8%,17.7%,35.1%,22.3%
O=C(CN1CCN(C(=O)c2ccco2)CC1)Nc1ccc(Cl)cc1C(=O)c1ccccc1Cl,83.4%,64.3%,101%,118%,86.8%,84.9%,86.8%,97.4%,89.1%
CC[C@H](C)[C@H](NC(=O)[C@H]1CCCCN1C)C(=O)N(C)[C@H](C[C@@H](OC(C)=O)c1nc(C(=O)N[C@@H](Cc2ccccc2)C[C@H](C)C(=O)OC)cs1)C(C)C,-4.28% (active),81%,-35.7% (active),-35.3% (active),45.4%,12.9%,4.25% (active),10.8%,2.43% (active)
Clc1ccc(N2COOC3(OOC2)C2CC4CC(C2)CC3C4)cc1,-13.3% (active),49.1%,68.7%,53.1%,75.3%,71.7%,50.4%,102%,36%
CC[C@@H]1[C@@H](C)O[C@@](O)([C@@H](C)[C@H](O)[C@H](C)[C@H]2OC(=O)/C=C/C=C/[C@H](C)[C@@H]([C@@H](C)[C@@H](O)[C@H](C)[C@@]3(O)C[C@@H](O[C@H]4C[C@@H](O)[C@H](O)C(C)O4)[C@H](CC)[C@@H](C)O3)OC(=O)/C=C/C=C/[C@@H]2C)C[C@H]1O[C@@H]1C[C@@H](O)[C@H](O)C(C)O1 (some centres not stated),-64.3% (active),-63% (active),-90.5% (active),-97% (active),-85.3% (active),-69.2% (active),-81.2% (active),-74.7% (active),-94.7% (active)
CCOc1ccc(/C=C/[N+](=O)[O-])cc1,100%,86%,80.8%,20.1%,66.6%,28.5%,-31.6% (active),23.7%,70.7%
CN(C)C1C(=O)C(C(N)=O)=C(O)C2(O)C(=O)C3=C(O)c4c(O)cccc4C(C)(O)C3CC12.[Cl][Sb]([Cl])[Cl] (configuration not stated),56.9%,60.3%,15.5%,24.1%,34.7%,57.6%,11.9%,39.6%,45.9%
CC12CC=CCC1CCC1C2CCC2(C)C(c3ccc(=O)oc3)CCC12O (configuration not stated),-41.1% (active),-4.1% (active),-65.4% (active),-89.1% (active),-58.9% (active),-21.6% (active),-67.1% (active),-10.9% (active),-49.5% (active)
CC(=O)O[C@H]1CC[C@@]2(C)C(=CC[C@H]3[C@@H]4C[C@@H](N5CC5)[C@H](C(C)=O)[C@@]4(C)CC[C@@H]32)C1,92.9%,88.3%,100%,99.9%,89.6%,72.8%,85.9%,106%,106%
O=c1[nH]cc(N(CCCl)CCCl)c(=O)[nH]1,66.3%,53%,81.5%,86.5%,71.8%,53.1%,78.8%,61.6%,86.5%
CC(=O)O[C@H]1C(=O)[C@@]2(C)[C@H]([C@H](OC(=O)c3ccccc3)[C@]3(O)C[C@H](OC(=O)[C@H](OC(=O)OC[C@@H]4COC(C)(C)O4)[C@@H](NC(=O)c4ccccc4)c4ccccc4)C(C)=C1C3(C)C)[C@]1(OC(C)=O)CO[C@@H]1C[C@@H]2O,80.9%,25.5%,12.5%,-77.7% (active),26.5%,11%,5.09% (active),-4.98% (active),10.7%
NC(CCl)CCl,105%,-100% (active),107%,89.2%,102%,96.5%,107%,101%,99.5%
COc1ccc(C(=O)c2cc(OC)c(OC)c(OC)c2)cc1OC(C)=O,7.97% (active),55.2%,8.56% (active),-16.3% (active),25.1%,15.7%,6.24% (active),25.5%,11.2%
CC[C@H](C)[C@H](NC(=O)[C@H]1CCCCN1C)C(=O)N(C)[C@H](CCc1nc(C(=O)N[C@@H](Cc2ccccc2)C[C@H](C)C(=O)OC)cs1)C(C)C,29.2%,59.3%,-8.87% (active),-39.4% (active),28%,20.5%,1.83% (active),20.7%,15.8%
